Compound activity from PubChem BioAssay.
PD-1 reversal: activators reversing PD-1 mediated T-cell inhibition; primary human CD4 T cells, PD-L1 beads, CellTiter-Glo 96 h; activation, % (no concentration beside the values); 29,000 tested, under 10 active; AID 2316; call rule not given here;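 further: 0% = median vehicle wells and 100% = positive control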
YB-1 expression: YB-1 expression inhibition; U2OS, qRT-PCR YB-1 vs CDIP delta delta Cp, 16 h; active compounds read high; zero = DMSO, each unit about twofold; delta delta Cp (YB-1 minus CDIP) (no concentration beside the values); 30,000 tested, 0.37% active;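 active means delta delta Cp rounded down to an integer at or above 3, about 3 SD of DMSO wells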;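 further: higher means less YB-1 transcript or more CDIP transcript relative to DMSO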
U2OS ROS induce: raises reactive oxygen species in U2OS cancer cells | ROS induction (% of piperlongumine), % at 10 µM | AID 624156 | 46,000 tested, 2% active | U2OS ROS induction, H2DCF-DA fluorescence; in the data active means ROS induction above about 79%, passing the limit was not always enough; inconclusive means no clear call, values can overlap the other calls;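 further: 0% = DMSO vehicle median and 100% = reference compound median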
Numbers without * were called inactive; ? = inconclusive; . = not tested or not shown. This is a sample that favours compounds with a hit; in the whole collection about 2.1% have one here.

SMILES	PD-1 reversal	YB-1 expression	U2OS ROS induce
COC(=O)c1cc(S(=O)(=O)/C=C/c2ccccc2)c(Cl)cc1Cl	.	.	121*
COc1ccc(C)cc1S(=O)(=O)N(CC(N)=O)c1ccc(Cl)cc1	1	.	-4
O=C(Cn1c(=O)c2cccn2c2ccccc21)N1CCCCC1	.	.	-11
O=C1N(CCS(=O)(=O)c2ccccc2)Cc2ccccc2[C@H]2OC(c3ccc(OCCCO)cc3)=N[C@@]12Cc1ccccc1	.	-0.43	117*
O=C1CSc2cc(S(=O)(=O)N3CCN(c4ccccc4)CC3)ccc2N1	.	.	-6
COC(=O)C(CC#Cc1ccc2c(c1)[C@]1(C(=O)N2)[C@H](c2ccc(OCCO)cc2)N2[C@H](c3ccccc3)[C@H](c3ccccc3)OC(=O)[C@H]2[C@@H]1C(=O)N1CCN(c2ncccn2)CC1)C(=O)OC	.	-0.17	54
CS(=O)(=O)N(CC(=O)Nc1cccc([N+](=O)[O-])c1)c1cc(Cl)c(Cl)cc1Cl	1	.	7
CCn1c(SCc2nc3ccccc3c(=O)[nH]2)nc2ccccc2c1=O	-3	.	94*
C[C@@H]1CN([C@@H](C)CO)C(=O)c2cccc(NC(=O)CCCCCC(=O)Nc3ccccc3N)c2O[C@H]1CN(C)Cc1ccc(Oc2ccccc2)cc1	-4	-0.27	133*
CC(C)NC(=O)N(C)C[C@@H]1Oc2c(NC(=O)Nc3ccc4c(c3)OCO4)cccc2C(=O)N([C@H](C)CO)C[C@@H]1C	4	0.1	17
C=C1C(=O)O[C@H]2[C@H]1[C@@H](OC(=O)C(C)(O)CCl)C(OC(C)=O)/C(C(=O)OC)=C\CC[C@@]1(C)O[C@H]21 (stereo partly drawn)	-12	-0.17	69
CC(C)[C@H]1C=C(C(=O)NCc2ccccc2)O[C@@H](OCc2ccc(CO)cc2)C1	.	7.6*	17
CCOC(=O)C1=CN(c2ccc(C)c(C)c2)C=C(C(=O)OCC)C1c1ccccc1F	.	.	96*
COc1cccc(C(=O)c2sc3nsc(SCc4ccccc4)c3c2N)c1	-8	0.29	335*
Cc1ccc(-c2nc3c(cnn3-c3ccccc3)c(=O)n2-c2cccc(C)c2)cc1	.	.	187*
COc1cccc(NC(=O)Cn2c3ccccc3c3nc(=O)cc(C)n32)c1	.	.	-7
Cc1ccc(-c2nnc3c4ccccc4c(C)nn23)cc1S(=O)(=O)NC(C)c1ccccc1 (stereo not drawn)	-1	.	-4
COC(=O)c1ccc(Cl)c(NC(=O)CN(c2ccc(I)cc2)S(C)(=O)=O)c1	-1	.	5
O=C1N(CCS(=O)(=O)c2ccccc2)Cc2ccccc2[C@@H]2OC(c3ccc(OCCCO)cc3)=N[C@]12Cc1ccccc1	.	-0.33	387*
Clc1ccc2oc(-c3ccccc3)cc(=NCC3CCCO3)c2c1 (stereo not drawn)	.	.	45
CC1CCCCC1NC(=O)c1cnn2c(C(F)(F)F)cc(-c3ccccc3)nc12 (stereo not drawn)	.	.	134*
C[C@@H]1CN([C@@H](C)CO)C(=O)c2cccc(NC(=O)CCCCCC(=O)Nc3ccccc3N)c2O[C@H]1CN(C)Cc1ccccc1	-2	-0.24	53
COc1ccc(CCNC(=O)c2ccc3c(=O)n(CCC4=CCCCC4)c(=S)[nH]c3c2)cc1OC	.	.	96*
O=C(CSc1nc2ncccc2[nH]1)Nc1ccccc1Cl	-2	.	0
CN1C2=C(C(=O)CC(C)(C)C2)C(c2ccccc2OCC(=O)Nc2ccc(F)cc2)C2=C1CC(C)(C)CC2=O	0	.	134*
SMILES	PD-1 reversal	YB-1 expression	U2OS ROS induce
O=C(NCc1ccc(Cl)cc1)c1ccc2c(c1)N(Cc1cccc(F)c1)C(=O)CS2=O (stereo not drawn)	.	.	-12
N#CCc1nc(=O)c2ccccc2s1	.	.	1
COC(=O)C1=C(C)NC(=O)NC1c1ccccc1OCC(=O)Nc1ccc(C)cc1 (stereo not drawn)	-1	.	0
Cc1ccccc1NC(=O)c1cnn2c(C(F)(F)F)cc(-c3ccco3)nc12	2	0.15	7
C[C@@H]1CCCCO[C@H](CN(C)S(=O)(=O)c2ccc(F)cc2)[C@@H](C)CN([C@H](C)CO)C(=O)c2cc(NS(=O)(=O)c3cccs3)ccc2O1	-2	-0.13	23
COc1ccc(NC(=O)Nc2ccc3c(c2)CC(=O)N([C@@H](C)CO)C[C@H](C)[C@H](CN(C)Cc2ccc(C(=O)O)cc2)O3)cc1	0	0.24	133*
C=CC[C@@]12N=C(c3ccc(OCCCO)cc3)O[C@@H]1c1ccccc1CN(Cc1ccccc1)C2=O	.	-0.44	45
Cc1cc2nc(SCC(=O)NN)[nH]c2cc1C	0	0.054	-26
C[C@H](CO)N1C[C@H](C)[C@H](CN(C)S(=O)(=O)c2cccs2)Oc2ncc(C#Cc3ccc(C(F)(F)F)cc3)cc2C1=O	.	6*	110*
CCc1nc(-n2nnc3cc(C)c(C)cc32)c2c3c(sc2n1)CCCC3	1	-0.23	12
CC(C)NC(=O)N(C)C[C@@H]1Oc2ncc(/C=C/c3ccccc3)cc2C(=O)N([C@H](C)CO)C[C@@H]1C	.	-1.4	15
COc1ccc(/C=C/c2cc(OC)cc3c2CCC(C)(C)O3)cc1	-1	0.61	26
CC(Oc1ccc(Br)cc1)C(=O)NN (stereo not drawn)	.	.	-8
Cc1cc(C(=O)Nc2cccc3c2O[C@H](CN(C)Cc2ccc(-c4ccccc4)cc2)[C@H](C)CN([C@@H](C)CO)C3=O)n(C)n1	0	-0.41	19
COc1ccc(CN(C)C[C@@H]2Oc3ccc(NC(=O)C4CC4)cc3CC(=O)N([C@H](C)CO)C[C@@H]2C)cc1	.	0.57	104*
Cc1cc(C)c2c(n1)sc1c(=O)n(NC(=O)Nc3ccccc3)c(C)nc12	0	.	12
Nc1ncnc2c1ncn2C1OC(CO)[C@H](O)[C@@H]1S (stereo partly drawn)	0	0.24	0
CCOC(=O)Cc1csc(NC(=O)c2ccccc2)n1	.	.	1
COc1ccc(S(=O)(=O)Nc2cccc3c2O[C@H](CN(C)Cc2ccc(-c4ccccc4)cc2)[C@H](C)CN([C@H](C)CO)C3=O)cc1	-2	-0.095	96*
CCC(CCCCC(=O)CCCCC1CCC(=O)O1)O[C@@H]1O[C@H](CO[C@@H]2O[C@H](CO)[C@@H](O)[C@H](O)[C@H]2O)[C@H](OC(=O)/C=C/c2ccc(O)cc2)[C@H](OC(C)=O)[C@H]1O (stereo partly drawn)	.	0.067	-6
C[C@H]1CN([C@@H](C)CO)C(=O)c2cc(NC(=O)C3CCCCC3)ccc2O[C@@H]1CN(C)C(=O)Nc1cccc2ccccc12	-1	0.016	5
C[C@H](CO)N1C[C@H](C)[C@H](CN(C)S(=O)(=O)c2cn(C)cn2)Oc2ncc(C#Cc3ccccc3)cc2C1=O	.	0.085	120*
Cc1ccc(C(=O)Nc2sc3c(c2C#N)CCCC3)cc1S(=O)(=O)N1CCOCC1	-1	.	2
